In PubChem BioAssay (NCATS):
Records with an inconclusive call do not appear. The source made the active and inactive calls. Calls come from the whole dose curve; as a rule, active = well fitted cell-killing curve with a large enough effect; inconclusive = small, poorly fitted or top-dose-only effect, or effect the other way; inactive = no such curve, though single readings can be large or run the other way. Positions of bridges follow the written chain, without caps; N, C: chain ends. Non-standard residues stand in square brackets, D forms with d. Residues, ends and D or L forms follow the SMILES beside them. ξ: configuration not given here. *: point of attachment. Octanoyl(6-Me) = CCC(C)CCCCC(=O)*; ξThr(3R) = C[C@@H](O)C(N)C(=O)O; dDab = NCC[C@@H](N)C(=O)O; Dab = NCC[C@H](N)C(=O)O

Experiment: Quantitative High-Throughput drug screen in 47 multiple myeloma cell lines against the NCATS MIPE library collection: FR4_PLB cell viability assay (AID 1918924; note: nearly all actives have a fitted effect of over 35% in size)
Conditions: FR4_PLB myeloma cells viability, CellTiter-Glo ATP, 48 h; series mostly up to 45.8 µM
From the text: PI: Beverly A. Mock Ph.D.
Laboratory of Cancer Biology and Genetics,
Center for Cancer Research, National Cancer Institute,
National Institute of Health, Bethesda, Maryland
Drug resistance and disease progression are common in multiple myeloma (MM) patients, underscoring the need for new therapeutic combinations. […] We hypothesized that effective combinations would reduce MYC expression and enhance p16 activity. […] These preclinical data identify potentially useful drug combinations for evaluation in drug-resistant MM and reveal potential mechanisms of combined drug sensitivity.
Described herein is the primary MIPE qHTS used to cherrypick compounds. Validated compounds were then further tested for potential synergistic activiy.
[1] Peat TJ, Gaikwad SM, Dubois W, Gyabaah-Kessie N, Zhang S, Gorjifard S, Phyo Z, Andres M, Hughitt VK, Simpson RM, Miller MA, Girvin AT, Taylor A, Williams D, D'Antonio N, Zhang Y, Rajagopalan A, Flietner E, Wilson K, Zhang X, Shinn P, Klumpp-Thomas C, McKnight C, Itkin Z, Chen L, Kazandijian D, Zhang J, Michalowski AM, Simmons JK, Keats J, Thomas CJ, Mock BA. Drug combinations identified by high-throughput screening promote cell cycle transition and upregulate Smad pathways in myeloma. Cancer Lett. 2023 Aug 1;568:216284. doi: 10.1016/j.canlet.2023.216284. Epub 2023 Jun 24. PMID: 37356470; PMCID: PMC10408729.
SEQUENCE No. (e.g., 1, 2, 3, etc.); […] (e.g., Cells, Incubation, Reagent, etc.); VALUE and DESCRIPTION.
1; Cells; 5 uL; white, solid bottom 1536-well Greiner assay plate.
2; Compounds; 23 nL; Kalypsis pin tool (Wako USA) equipped with a 1536-well pin head to transfer to the assay plates.
3; Incubation; 48 hours; 37C incubation.
4; Reagent;5uL; CellTiter Glo (Promega).
5; Detector; 425V; Luminescence; Viewlux PerkinElmer.
NOTES (numbers refer to Sequence numbers above)
1. The cell-based screening methods employed in this study were like those previously published. Briefly, the corresponding myeloma cell lines were screened in 1,536-well plates with 500 cells, 5-uL per well for inhibition of cell viability (assessed by measuring ATP levels with CellTiterGlo).
2. NCATS MIPE 4.0 library of approved and investigational drugs were added using the Kalypsis pin tool. Wells treated with DMSO only for 100% viability and media only wells for 0% viability were used as controls.
3. The assay plates were covered and incubated for 48 hours in a 37C, 5% CO2 incubator with controlled humidity.
4. After 48 hours, CellTilter-GloTM luminescent substrate mix (Promega) reagent was added to the assay plate and plates we incubated for 5 min at room temperature.
5. Signal was measured as median relative luminescence units on a ViewLux (PerkinElmer) multiplate reader.
[1] Heske CM, Davis MI, Baumgart JT, Wilson K, Gormally MV, Chen L, Zhang X, Ceribelli M, Duveau DY, Guha R, Ferrer M, Arnaldez FI, Ji J, Tran HL, Zhang Y, Mendoza A, Helman LJ, Thomas CJ. Matrix Screen Identifies Synergistic Combination of PARP Inhibitors and Nicotinamide Phosphoribosyltransferase (NAMPT) Inhibitors in Ewing Sarcoma. Clin Cancer Res. 2017 Dec 1;23(23):7301-7311. doi: 10.1158/1078-0432.CCR-17-1121. Epub 2017 Sep 12. PMID: 28899971; PMCID: PMC6636827.
Potency is the fitted concentration of half-maximal effect.

Structure (SMILES) | Potency
Cc1ccc2nc(NCCN)c3ncc(C)n3c2c1 | 3.32 µM (active)
O=C(O)CCCCC(CCSCc1ccccc1)SCc1ccccc1 (stereo not given) | inactive
CC(C=CC(=O)NO)=C[C@@H](C)C(=O)c1ccc(N(C)C)cc1 | 0.332 µM (active)
CC(=O)C1=C(O)C=C2Oc3c(C(C)=O)c(O)c(C)c(O)c3C2(C)C1=O (stereo not given) | inactive
CCCc1nc(C(C)(C)O)c(C(=O)O)n1Cc1ccc(-c2ccccc2-c2nn[nH]n2)cc1 | inactive
Cn1cc(C2=C(c3c4n(c5ccccc35)CCC(CN)C4)C(=O)NC2=O)c2ccccc21 (stereo not given) | 18.7 µM (active)
CC1(C)O[C@@H]2C[C@H]3[C@@H]4CCC5=CC(=O)C=C[C@]5(C)[C@@H]4[C@@H](O)C[C@]3(C)[C@]2(C(=O)CO)O1 | inactive
Cc1ccccc1C(=O)Nc1ccc(C(=O)N2CCCC(O)c3cc(Cl)ccc32)c(C)c1 (stereo not given) | inactive
CN1CCCN(C(=O)c2cccc(-c3ccc(C=C4C(=O)Nc5ccc(Cl)cc54)o3)c2)CC1 | 26.4 µM (active)
Cc1cnc(Nc2ccc(N3CCN(C)CC3)cc2)nc1Nc1cccc(S(=O)(=O)NC(C)(C)C)c1 | 16.6 µM (active)
COc1cc(OC)cc(-c2ccc3ncc4ccc(=O)n(-c5ccc(N6CCNCC6)c(C(F)(F)F)c5)c4c3c2)c1 | 4.69 µM (active)
O=C(NNC(=O)c1ccc(CNS(=O)(=O)c2ccc(F)c(Cl)c2)cc1)c1ccccc1 | inactive
CCCCC(=O)O[C@]1(C(=O)CO)[C@@H](C)C[C@H]2[C@@H]3CCC4=CC(=O)C=C[C@]4(C)[C@@]3(F)[C@@H](O)C[C@@]21C | inactive
COC(=O)[C@H](CCCN=C(N)N)NS(=O)(=O)c1ccc(C)cc1 | inactive
FC(F)(F)c1ccc(Nc2nc3ccc(Oc4ccnc(-c5ncc(C(F)(F)F)[nH]5)c4)cc3[nH]2)cc1 | 18.7 µM (active)
OC[C@@H](O)[C@@H](O)[C@H](O)[C@@H](O)CO | inactive
Cc1ccc([N+](=O)[O-])cc1S(=O)(=O)N(C)N=Cc1cnc2ccc(Br)cn12 | 0.0166 µM (active)
COc1cc(OC)c(C=CS(=O)(=O)Cc2ccc(OC)c(NCC(=O)O)c2)c(OC)c1 | 0.118 µM (active)
CC(=O)N[C@@H]1[C@H](O[C@@H]2c3ccc(c(Cl)c3)Oc3cc4cc(c3O[C@H]3O[C@H](CO)[C@@H](O)[C@H](O)[C@H]3NC(=O)CCCCCCCC(C)C)Oc3ccc(cc3Cl)C[C@H]3NC(=O)[C@H](N)c5ccc(O)c(c5)Oc5cc(O)cc(c5)[C@H](NC3=O)C(=O)N[C@H]4C(=O)N[C@H]3C(=O)N[C@@H]2C(=O)N[C@@H](C(=O)O)c2cc(O)cc(O[C@H]4O[C@H](CO)[C@@H](O)[C@H](O)[C@H]4O)c2-c2cc3ccc2O)O[C@H](CO)[C@@H](O)[C@@H]1O | inactive
N=c1ccn2c(n1)O[C@H]1[C@@H](O)[C@@H](CO)O[C@H]12 | inactive

Structure (SMILES) | Potency
Cn1cc(-c2cnn3c(N)c(Br)c([C@H]4CCCNC4)nc23)cn1 | 0.132 µM (active)
c1ccc(CNc2nc(NCc3ccccc3)c3ccccc3n2)cc1 | 23.5 µM (active)
CC[C@]12C=CCN3CC[C@@]4(c5cc([C@@]6(C(=O)OC)C[C@H]7C[C@@H](C(C)(F)F)CN(Cc8c6[nH]c6ccccc86)C7)c(OC)cc5N(C)[C@H]4[C@@](O)(C(=O)OC)[C@H]1OC(C)=O)[C@@H]32 | 0.0017 µM (active)
CCC(C)CCCCC(=O)N[C@@H](CCN)C(=O)NC(C(=O)N[C@H](CCN)C(=O)N[C@@H]1CCNC(=O)C([C@@H](C)O)NC(=O)[C@@H](CCN)NC(=O)[C@@H](CCN)NC(=O)[C@@H](CC(C)C)NC(=O)[C@H](Cc2ccccc2)NC(=O)[C@H](CCN)NC1=O)[C@@H](C)O (stereo partly drawn) ({Octanoyl(6-Me)}-[Dab][ξThr(3R)][dDab][dDab][Dab]F[dL][dDab][dDab][ξThr(3R)]; lactam 4-C) | inactive
COc1cccc2c1C(=O)c1c(O)c3c(c(O)c1C2=O)C[C@@](O)(C(C)=O)C[C@H]3O[C@H]1C[C@H](N)[C@H](O)[C@H](C)O1 | 0.132 µM (active)
COc1cc(OC)c(NC(=O)Nc2cc(C)on2)cc1Cl | inactive
CC(=O)OC[C@@H]1O[C@@H](n2ccc(=O)[nH]c2=O)[C@H](OC(C)=O)[C@H]1OC(C)=O | inactive
Oc1cc2c(cc1O)C1c3ccc(O)c(O)c3OCC1(O)C2 (stereo not given) | inactive
CC[C@H]1OC(=O)[C@H](C)[C@@H](O[C@H]2C[C@@](C)(OC)[C@@H](O)[C@H](C)O2)[C@H](C)[C@@H](O[C@@H]2O[C@H](C)C[C@H](N(C)C)[C@@H]2O)[C@](C)(OC)C[C@@H](C)C(=O)[C@H](C)[C@@H](O)[C@]1(C)O | inactive
C[C@H](NCc1ccc(OCc2cccc(F)c2)cc1)C(N)=O | 16.6 µM (active)
O=C(O)C(=O)Nc1cccc(C2=NN=N[N]2)c1 | inactive
CCCNC(=O)[C@H]1O[C@H]1C(=O)N[C@H](C(=O)N1CCC[C@@H]1C(=O)OC)C(C)CC (stereo not given in full) | 8.33 µM (active)
Cc1ncc(-c2ccnc(Nc3ccc(S(C)(=O)=O)cc3)n2)n1C(C)C | 2.64 µM (active)
C[C@]12CC[C@@H]3c4ccc(O)cc4CC[C@H]3[C@H]1CC[C@H]2O | 16.6 µM (active)
CC(C)(O)Cn1c(NC(=O)c2ccc(-c3cn[nH]c3)s2)nc2cc(CN3CCOCC3)ccc21 | 0.743 µM (active)
C=CCNC1=C2C[C@@H](C)C[C@H](OC)[C@@H](O)[C@@H](C)C=C(C)[C@H](OC(N)=O)[C@@H](OC)C=CC=C(C)C(=O)NC(=CC1=O)C2=O | 0.662 µM (active)
CC[C@@]1([C@@H]2O[C@@H]([C@H]3O[C@@](O)(CO)[C@H](C)C[C@H]3C)C[C@H]2C)CC[C@H]([C@]2(C)CC[C@]3(C[C@H](O)[C@@H](C)[C@@H]([C@@H](C)[C@@H](OC)[C@H](C)C(=O)O)O3)O2)O1 | 0.812 µM (active)
N#Cc1cc(NC(=O)Nc2nnc(-c3ccncc3)s2)ccc1-c1cn[nH]c1 | inactive
CN(C)c1ccc2cc(C(=O)N[C@@H](CCCN=C(N)CCl)C(=O)NCc3ccccc3)ccc2c1 | 11.8 µM (active)
CC(=O)OCC(=O)[C@@]1(O)CC[C@H]2[C@@H]3CCC4=CC(=O)CC[C@]4(C)[C@@H]3C(=O)C[C@@]21C | inactive
